The supplement of paper PMC11732987, “Enantioselective OTUD7B fragment discovery through chemoproteomics screening and high-throughput optimisation” (Communications Chemistry, 2025)

Experiments:
Assay in all cases: log2 ratio of Biotin-Ahx-Ub-VS probe labelling (fragment/DMSO); higher = less target engagement (more negative = stronger competition), active = hit call of the paper (q ≤ 0.05, log2 ratio ≤ -1)
Conditions in all cases: compound concentration: 200 uM; treatment time: 3 h
[1] = target: USP34 (UniProt Q70CQ2)
Summary of the method: (§1)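 HEK293T lysate, 495 µg per sample in Tris/CHAPS/IGEPAL buffer with protease inhibitors, was treated in triplicate with fragment at 200 µM or vehicle for 3 h and then with Biotin-Ahx-Ub-VS at 0.5 µM final for 1 h. Labelled DUBs were NeutrAvidin-enriched, digested with LysC and trypsin, and run by diaPASEF LC-MS/MS. Spectronaut label-free quantities were global-median-normalised, and values are average log2 fragment/vehicle ratios by unpaired t-test on proteins with ≥2 unique peptides.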

[2] = target: T1, USP36 (UniProt Q9P275)
T1 sequence (whole entry): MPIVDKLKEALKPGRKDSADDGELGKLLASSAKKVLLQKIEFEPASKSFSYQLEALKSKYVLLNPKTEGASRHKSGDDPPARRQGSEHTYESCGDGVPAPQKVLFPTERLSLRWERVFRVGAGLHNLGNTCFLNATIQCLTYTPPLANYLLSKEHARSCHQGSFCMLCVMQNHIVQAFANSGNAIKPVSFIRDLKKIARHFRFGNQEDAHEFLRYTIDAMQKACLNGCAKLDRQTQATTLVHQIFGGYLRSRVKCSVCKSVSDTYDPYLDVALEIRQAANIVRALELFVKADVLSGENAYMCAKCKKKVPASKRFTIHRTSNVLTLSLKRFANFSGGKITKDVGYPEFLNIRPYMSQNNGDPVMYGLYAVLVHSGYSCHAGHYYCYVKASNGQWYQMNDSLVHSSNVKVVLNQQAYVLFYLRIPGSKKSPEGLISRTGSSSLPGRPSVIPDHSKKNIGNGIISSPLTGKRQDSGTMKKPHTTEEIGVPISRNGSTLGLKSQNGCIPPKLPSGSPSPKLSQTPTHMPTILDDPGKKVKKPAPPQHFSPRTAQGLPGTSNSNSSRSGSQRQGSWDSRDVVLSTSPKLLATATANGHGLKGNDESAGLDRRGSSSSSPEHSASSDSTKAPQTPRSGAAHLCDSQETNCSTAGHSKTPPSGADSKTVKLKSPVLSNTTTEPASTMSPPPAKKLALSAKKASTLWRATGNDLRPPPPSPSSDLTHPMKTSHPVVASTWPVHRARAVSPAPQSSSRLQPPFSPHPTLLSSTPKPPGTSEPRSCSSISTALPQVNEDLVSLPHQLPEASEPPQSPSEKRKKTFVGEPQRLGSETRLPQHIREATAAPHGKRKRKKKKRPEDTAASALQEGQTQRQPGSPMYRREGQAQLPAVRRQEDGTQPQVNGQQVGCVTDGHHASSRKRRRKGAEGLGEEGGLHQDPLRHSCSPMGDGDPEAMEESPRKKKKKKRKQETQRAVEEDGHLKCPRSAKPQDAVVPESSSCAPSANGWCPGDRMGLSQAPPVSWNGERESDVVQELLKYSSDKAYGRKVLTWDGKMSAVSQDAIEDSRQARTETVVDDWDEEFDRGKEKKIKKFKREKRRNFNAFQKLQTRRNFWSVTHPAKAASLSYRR
Summary of the method: as §1

[3] = target: T2, USP38 (UniProt Q8NB14)
T2 sequence (whole entry): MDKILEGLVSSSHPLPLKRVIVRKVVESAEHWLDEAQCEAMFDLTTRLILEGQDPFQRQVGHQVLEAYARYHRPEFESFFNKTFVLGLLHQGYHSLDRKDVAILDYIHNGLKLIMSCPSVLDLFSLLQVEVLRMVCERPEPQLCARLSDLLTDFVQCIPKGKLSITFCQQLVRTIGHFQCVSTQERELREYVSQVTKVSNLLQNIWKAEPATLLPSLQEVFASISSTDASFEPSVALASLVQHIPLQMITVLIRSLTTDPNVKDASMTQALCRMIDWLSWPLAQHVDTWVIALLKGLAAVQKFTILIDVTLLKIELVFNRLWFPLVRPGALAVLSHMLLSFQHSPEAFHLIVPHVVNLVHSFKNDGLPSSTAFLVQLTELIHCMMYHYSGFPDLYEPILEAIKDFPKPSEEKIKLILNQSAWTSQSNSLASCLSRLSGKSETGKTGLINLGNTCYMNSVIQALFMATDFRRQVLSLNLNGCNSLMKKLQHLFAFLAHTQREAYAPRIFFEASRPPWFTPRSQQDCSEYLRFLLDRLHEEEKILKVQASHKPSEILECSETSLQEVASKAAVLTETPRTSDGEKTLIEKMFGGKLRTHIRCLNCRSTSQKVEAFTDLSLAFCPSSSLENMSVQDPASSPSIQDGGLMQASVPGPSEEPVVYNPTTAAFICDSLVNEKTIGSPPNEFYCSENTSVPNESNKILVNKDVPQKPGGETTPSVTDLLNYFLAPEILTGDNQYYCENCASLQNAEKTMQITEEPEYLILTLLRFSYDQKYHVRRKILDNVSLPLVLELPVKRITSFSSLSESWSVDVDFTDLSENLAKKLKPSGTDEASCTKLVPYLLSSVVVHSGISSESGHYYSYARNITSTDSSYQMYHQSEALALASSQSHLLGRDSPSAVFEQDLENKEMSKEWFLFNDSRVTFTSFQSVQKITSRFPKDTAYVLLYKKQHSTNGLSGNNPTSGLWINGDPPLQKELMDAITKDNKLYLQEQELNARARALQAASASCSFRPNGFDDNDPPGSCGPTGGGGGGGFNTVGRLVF
Summary of the method: as §1

[4] = target: T3, USP39 (UniProt Q53GS9)
T3 sequence (whole entry): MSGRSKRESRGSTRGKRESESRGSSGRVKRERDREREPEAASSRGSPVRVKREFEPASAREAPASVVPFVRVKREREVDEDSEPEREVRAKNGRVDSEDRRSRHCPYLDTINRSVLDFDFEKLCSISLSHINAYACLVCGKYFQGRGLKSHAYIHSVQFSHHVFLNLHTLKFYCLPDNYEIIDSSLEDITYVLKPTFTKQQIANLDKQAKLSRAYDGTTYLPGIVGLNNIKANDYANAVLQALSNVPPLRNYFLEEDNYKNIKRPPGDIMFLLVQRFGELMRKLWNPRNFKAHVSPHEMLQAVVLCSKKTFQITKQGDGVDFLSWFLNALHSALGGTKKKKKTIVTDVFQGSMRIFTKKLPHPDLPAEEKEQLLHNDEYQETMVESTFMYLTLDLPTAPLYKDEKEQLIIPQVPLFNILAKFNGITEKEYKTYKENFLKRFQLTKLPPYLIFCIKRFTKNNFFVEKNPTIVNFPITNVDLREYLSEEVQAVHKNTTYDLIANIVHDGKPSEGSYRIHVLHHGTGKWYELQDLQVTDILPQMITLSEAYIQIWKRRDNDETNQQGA
Summary of the method: as §1

[5] = target: T4, USP4 (UniProt Q13107)
T4 sequence (whole entry): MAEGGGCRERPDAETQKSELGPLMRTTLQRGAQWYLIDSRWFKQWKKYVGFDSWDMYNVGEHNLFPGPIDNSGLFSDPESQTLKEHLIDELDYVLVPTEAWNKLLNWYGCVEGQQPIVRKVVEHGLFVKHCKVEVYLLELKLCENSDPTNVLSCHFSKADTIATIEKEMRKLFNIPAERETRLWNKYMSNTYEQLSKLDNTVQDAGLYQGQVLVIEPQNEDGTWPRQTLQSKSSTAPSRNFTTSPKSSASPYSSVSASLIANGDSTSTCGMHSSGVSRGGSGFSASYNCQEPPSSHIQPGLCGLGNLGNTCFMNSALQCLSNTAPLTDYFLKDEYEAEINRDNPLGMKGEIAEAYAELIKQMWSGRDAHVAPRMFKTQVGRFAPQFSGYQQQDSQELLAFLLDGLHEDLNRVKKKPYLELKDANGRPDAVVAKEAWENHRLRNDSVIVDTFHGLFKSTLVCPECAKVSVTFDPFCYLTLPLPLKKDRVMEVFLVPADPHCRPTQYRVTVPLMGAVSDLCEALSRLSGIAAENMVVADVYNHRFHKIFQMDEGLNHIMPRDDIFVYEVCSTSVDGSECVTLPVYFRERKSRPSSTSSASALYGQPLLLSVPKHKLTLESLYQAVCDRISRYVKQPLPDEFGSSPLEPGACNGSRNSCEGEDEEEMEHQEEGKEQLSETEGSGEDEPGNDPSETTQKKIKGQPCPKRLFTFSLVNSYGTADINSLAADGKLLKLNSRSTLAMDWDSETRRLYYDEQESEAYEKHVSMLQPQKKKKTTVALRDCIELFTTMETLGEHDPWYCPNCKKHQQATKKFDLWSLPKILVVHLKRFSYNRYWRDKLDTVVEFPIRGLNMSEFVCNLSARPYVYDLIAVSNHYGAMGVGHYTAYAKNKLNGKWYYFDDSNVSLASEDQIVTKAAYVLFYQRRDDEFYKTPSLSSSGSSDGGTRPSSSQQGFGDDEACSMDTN
Summary of the method: as §1

Measured: log2 ratio of Biotin-Ahx-Ub-VS probe labelling

Sequence of USP34 (Q70CQ2 whole entry, the tested form may be a part): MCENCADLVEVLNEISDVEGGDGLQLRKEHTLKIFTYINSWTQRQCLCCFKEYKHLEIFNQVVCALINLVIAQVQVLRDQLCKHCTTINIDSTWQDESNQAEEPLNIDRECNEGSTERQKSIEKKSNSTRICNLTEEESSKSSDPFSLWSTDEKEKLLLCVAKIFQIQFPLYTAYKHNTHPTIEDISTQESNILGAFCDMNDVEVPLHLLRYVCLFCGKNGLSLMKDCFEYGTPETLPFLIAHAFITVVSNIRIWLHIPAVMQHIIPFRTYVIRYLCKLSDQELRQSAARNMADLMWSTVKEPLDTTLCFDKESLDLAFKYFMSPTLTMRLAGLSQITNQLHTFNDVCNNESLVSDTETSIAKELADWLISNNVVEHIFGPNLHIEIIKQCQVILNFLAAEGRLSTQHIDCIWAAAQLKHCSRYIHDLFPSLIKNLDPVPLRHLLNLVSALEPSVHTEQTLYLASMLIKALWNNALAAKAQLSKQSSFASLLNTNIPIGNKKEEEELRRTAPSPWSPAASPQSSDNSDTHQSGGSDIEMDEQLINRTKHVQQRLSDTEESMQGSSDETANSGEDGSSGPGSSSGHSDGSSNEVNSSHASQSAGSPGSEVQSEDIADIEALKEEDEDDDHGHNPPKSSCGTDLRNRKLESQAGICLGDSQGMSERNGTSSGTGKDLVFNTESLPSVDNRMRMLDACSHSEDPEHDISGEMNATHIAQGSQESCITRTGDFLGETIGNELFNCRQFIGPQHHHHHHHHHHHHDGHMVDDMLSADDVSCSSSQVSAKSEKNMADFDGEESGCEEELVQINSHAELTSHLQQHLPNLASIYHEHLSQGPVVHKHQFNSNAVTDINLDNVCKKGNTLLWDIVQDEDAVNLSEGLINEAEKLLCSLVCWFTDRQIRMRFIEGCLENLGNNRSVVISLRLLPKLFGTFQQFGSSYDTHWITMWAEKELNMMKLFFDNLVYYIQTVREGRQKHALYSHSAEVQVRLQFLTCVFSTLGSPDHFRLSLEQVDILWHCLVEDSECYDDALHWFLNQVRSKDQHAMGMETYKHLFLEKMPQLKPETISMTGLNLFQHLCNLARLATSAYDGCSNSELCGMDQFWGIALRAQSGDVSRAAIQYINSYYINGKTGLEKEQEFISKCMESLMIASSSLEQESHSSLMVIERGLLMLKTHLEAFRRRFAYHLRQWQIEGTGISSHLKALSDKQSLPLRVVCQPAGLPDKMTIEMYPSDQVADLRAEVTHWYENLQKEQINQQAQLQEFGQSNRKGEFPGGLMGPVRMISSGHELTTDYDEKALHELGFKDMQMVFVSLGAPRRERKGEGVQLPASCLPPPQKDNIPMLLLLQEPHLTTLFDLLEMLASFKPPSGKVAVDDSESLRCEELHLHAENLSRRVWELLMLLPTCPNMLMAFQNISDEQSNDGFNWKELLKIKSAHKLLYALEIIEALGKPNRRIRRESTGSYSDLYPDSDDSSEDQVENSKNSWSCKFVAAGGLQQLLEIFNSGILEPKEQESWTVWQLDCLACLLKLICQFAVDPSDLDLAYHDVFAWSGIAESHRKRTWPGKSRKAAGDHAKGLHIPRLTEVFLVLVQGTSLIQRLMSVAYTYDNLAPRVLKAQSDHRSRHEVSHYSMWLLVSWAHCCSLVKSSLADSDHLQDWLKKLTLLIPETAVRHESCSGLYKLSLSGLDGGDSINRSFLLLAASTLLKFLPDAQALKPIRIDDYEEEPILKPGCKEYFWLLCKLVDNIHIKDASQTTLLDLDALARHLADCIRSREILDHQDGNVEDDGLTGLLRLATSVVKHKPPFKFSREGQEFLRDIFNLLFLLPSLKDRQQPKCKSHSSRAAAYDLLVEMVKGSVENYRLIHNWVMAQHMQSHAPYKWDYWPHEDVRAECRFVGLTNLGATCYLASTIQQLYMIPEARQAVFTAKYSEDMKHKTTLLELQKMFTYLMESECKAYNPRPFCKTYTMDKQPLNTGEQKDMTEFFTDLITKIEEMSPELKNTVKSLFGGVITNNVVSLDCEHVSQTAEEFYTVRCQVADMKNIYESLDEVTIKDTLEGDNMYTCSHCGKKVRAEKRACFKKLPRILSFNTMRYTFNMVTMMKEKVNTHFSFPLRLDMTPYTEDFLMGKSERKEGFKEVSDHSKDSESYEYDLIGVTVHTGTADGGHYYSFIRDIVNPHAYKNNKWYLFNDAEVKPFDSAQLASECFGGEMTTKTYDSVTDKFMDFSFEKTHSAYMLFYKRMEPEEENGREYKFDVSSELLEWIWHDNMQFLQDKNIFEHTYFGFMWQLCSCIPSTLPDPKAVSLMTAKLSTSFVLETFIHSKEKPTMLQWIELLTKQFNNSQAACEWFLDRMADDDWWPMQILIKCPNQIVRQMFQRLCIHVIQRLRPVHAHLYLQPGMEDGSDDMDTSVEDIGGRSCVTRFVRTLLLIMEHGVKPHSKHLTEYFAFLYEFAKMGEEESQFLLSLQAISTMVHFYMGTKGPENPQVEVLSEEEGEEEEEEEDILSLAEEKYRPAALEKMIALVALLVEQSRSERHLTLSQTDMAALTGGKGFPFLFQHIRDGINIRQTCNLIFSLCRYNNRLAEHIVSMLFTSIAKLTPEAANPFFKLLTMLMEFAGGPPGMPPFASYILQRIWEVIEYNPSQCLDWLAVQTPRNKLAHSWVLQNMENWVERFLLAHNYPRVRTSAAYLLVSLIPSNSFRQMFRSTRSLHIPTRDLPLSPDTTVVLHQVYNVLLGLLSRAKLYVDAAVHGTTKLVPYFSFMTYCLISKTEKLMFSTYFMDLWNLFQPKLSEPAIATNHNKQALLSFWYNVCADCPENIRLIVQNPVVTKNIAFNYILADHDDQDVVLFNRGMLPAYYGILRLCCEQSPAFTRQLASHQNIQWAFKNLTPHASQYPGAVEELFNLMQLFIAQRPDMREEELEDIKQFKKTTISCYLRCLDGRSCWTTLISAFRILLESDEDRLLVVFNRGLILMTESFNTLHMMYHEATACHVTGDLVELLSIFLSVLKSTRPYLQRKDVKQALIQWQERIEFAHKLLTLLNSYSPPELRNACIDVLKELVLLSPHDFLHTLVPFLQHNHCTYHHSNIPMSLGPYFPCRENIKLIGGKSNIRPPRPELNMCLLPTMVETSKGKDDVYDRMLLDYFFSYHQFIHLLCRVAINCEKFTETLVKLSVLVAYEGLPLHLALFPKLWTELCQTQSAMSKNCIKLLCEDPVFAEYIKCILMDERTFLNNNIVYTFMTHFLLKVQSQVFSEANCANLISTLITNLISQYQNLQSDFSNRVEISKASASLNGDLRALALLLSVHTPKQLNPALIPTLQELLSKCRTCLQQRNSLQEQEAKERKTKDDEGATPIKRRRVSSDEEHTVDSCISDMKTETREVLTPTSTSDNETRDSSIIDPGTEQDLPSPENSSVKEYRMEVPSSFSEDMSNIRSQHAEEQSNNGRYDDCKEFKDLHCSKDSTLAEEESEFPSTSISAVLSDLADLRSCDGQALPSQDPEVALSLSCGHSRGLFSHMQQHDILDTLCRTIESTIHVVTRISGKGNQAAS

N#Cc1ccc(CNC(=O)CCl)cc1
inactive: [1] -0.0142 | [2] 0.0698 | [3] -0.0952 | [4] 0.191 | [5] -0.0634
